Compound activity from PubChem.
CYP2C9 inh: blockers of cytochrome P450 2C9 activity – biochemical, luminescence, ADME assay, primary screen. CYP2C9 Supersomes, luciferin-H conversion. inhibition, % at 5 µM. 96,000 compounds, 20% hits;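 active = blocking of liver enzyme CYP2C9 beyond about 50% at 5 µM, limit read from the data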
Target sequence (P11712 whole entry, looked up): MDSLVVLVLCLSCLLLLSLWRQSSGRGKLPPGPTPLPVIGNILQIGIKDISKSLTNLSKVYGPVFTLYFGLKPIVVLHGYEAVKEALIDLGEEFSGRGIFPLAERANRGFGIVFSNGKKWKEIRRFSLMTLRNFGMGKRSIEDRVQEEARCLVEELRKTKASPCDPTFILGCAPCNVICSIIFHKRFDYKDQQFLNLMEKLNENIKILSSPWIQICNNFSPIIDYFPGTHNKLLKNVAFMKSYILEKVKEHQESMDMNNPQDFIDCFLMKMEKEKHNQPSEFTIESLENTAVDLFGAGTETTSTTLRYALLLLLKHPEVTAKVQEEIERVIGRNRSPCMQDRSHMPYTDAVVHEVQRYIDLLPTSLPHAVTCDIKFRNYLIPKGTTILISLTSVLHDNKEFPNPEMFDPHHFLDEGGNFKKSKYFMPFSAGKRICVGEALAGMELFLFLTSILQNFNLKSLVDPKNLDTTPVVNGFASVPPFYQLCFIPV
CYP2C9 activ: human CYP2C9 activators, primary screen, biochemical, luminescence; Cytochrome P450 2C9 (Homo sapiens), P11712; recombinant CYP2C9, luciferin-H conversion; active compounds read high; factor 1 = untreated enzyme, 0 = blocked; activation factor at 5 µM; 96,000 compounds, 1.4% hits; AID 1024, 2008;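 active = activation factor of 2 or more for CYP2C9 at a 5 µM dose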;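 note: 0 = sulfaphenazole-blocked wells and 1 = vehicle-only wells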
CYP2C19 activ: human CYP2C19 activators, primary screen, biochemical, luminescence | Cytochrome P450 2C19 (Homo sapiens), P33261 | recombinant CYP2C19, luciferin-H EGE luminescence; active compounds read high; 0 = fully inhibited enzyme, 1 = untreated enzyme | activation factor at 5 µM | 96,000 tested, under 10 active | AID 1025, 2008;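 active = activation factor of at least 2 at 5 µM in the primary screen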;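 note: 0 = wells with 2.5 mM tranylcypromine and 1 = vehicle-only wells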
PostGolgi yeast: phenotypic screen on post-Golgi transport, primary screen. AID 739, 2007. post-Golgi transport phenotypic cell assay. 98,000 compounds, 0.9% hits. inhibition, % at 10 µM;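 note: yeast cells grown in 1536-well plates; yeast grown about 18 h at 30C before absorbance read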
CYP2C19 inhib: blockers of cytochrome P450 2C19 activity – biochemical, luminescence, ADME assay, primary screen; CYP2C19 Supersomes, luciferin-H EGE luminescence, 30 min; P33261; inhibition, % at 5 µM; 96,000 compounds, 21% hits;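 active = CYP2C19 inhibition above a set limit at 5 µM in the primary screen, cut at about 50% in these data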;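 note: plate controls were negative control wells for no effect and 2.5 mM tranylcypromine positive control for full effect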
PostGolgi ctrl: growth inhibition of yeast control strain, primary screen, counter-screen for post-Golgi transport modulator project; efflux-deficient yeast background strain, growth absorbance A615, 16 h; inhibition, % at 10 µM; 98,000 compounds, 5% hits; AID 738, 2007
Numbers without * were called inactive; · = no result shown. Hits are enriched below; roughly 32% of the tested compounds scored in any of these assays. Cut-off read from the data, not from the text of the source, unless noted: active = inhibition above about 30%; inactive = the rest.

SMILES	CYP2C9 inh	CYP2C9 activ	CYP2C19 activ	PostGolgi yeast	CYP2C19 inhib	PostGolgi ctrl
COc1ccc(NC(=O)/C(=C\c2cc(OC)c(OC)cc2[N+](=O)[O-])NC(=O)c2ccccc2)cc1	31	0.7	0.9	-2	12	8
O=C(/C=C/c1ccco1)NCC1CCCO1 (stereo unspecified)	5	1	1	1	3	6
O=C(Oc1cccc(Oc2ccccc2)c1)N1CCOCC1	0	1	0.4	-8	63*	10
CCCCCn1c(=O)[nH]c2cc(C(=O)NCc3ccc4c(c3)OCO4)ccc2c1=O	36	0.6	0.6	3	44	0
Cc1ccccc1Nc1nc(N)nc(CN(C)c2ccccc2)n1	37	0.6	0.7	-8	32	4
O=C(CN1CCOCC1)Nc1ncccn1	-8	1.1	0.9	0	9	3
N#CCCNC(=O)CCN1CCCCC1	-15	1.2	0.9	6	12	5
COc1ccc2[nH]c(C)c(CCN3C(=O)OC(C)(C)C3(C)O)c2c1 (stereo unspecified)	86*	0.1	0	-9	99*	13
CC(C)[C@H](NC(=O)c1ccccc1)C(=O)OCC(=O)N1CCc2ccccc2C1	-33	1.3	1.1	9	-12	-5
COC(=O)c1ccc(Sc2ccccc2NS(=O)(=O)c2ccc(NC(C)=O)cc2)nc1	80*	0.2	0.4	-6	61*	17
Cc1ccccc1NC(=O)C1CC(=O)N(c2ccc3c4c(cccc24)CC3)C1 (stereo unspecified)	55*	0.4	0.9	-2	10	-6
O=C(Nc1cccc(Cl)c1)N(CCN1CCOCC1)Cc1ccccc1F	92*	0.1	0.6	0	40	7
O=C(Nc1cccnc1)c1cc(-c2ccc3c(c2)OCO3)on1	3	1	1	2	3	6
O=C(c1ncc[nH]1)c1ccccc1C(=O)N1CCOCC1	15	0.9	0.9	-1	11	33*
CCOC(=O)c1nc2sc3c(c2c(=O)[nH]1)CCCC3	0	1	1	-3	-4	-2
COc1ccc(COC(=O)NC2CCN(S(=O)(=O)c3ccc(OC)cc3)CC2)cc1	22	0.8	0.9	-3	9	4
COc1ccc(OC)c(Nc2cc(-c3ccccc3)nc(N)n2)c1	79*	0.2	0.2	-6	80*	6
CN(C)/C=N/c1cnc(C(=O)c2ccc(Cl)cc2)n1C	32	0.7	0.4	-3	60*	11
COc1ccc(OC)c(C2=NOC(C(=O)Nc3cccc(C(C)=O)c3)C2)c1 (stereo unspecified)	-134	2.3*	0.5	-2	52*	9
Cc1cccc(/C(N)=N/OC(=O)N2c3ccccc3Sc3ccccc32)c1	54*	0.5	0.7	17	27	17
c1ccc(C[n+]2cccc3c4ccccc4ccc32)cc1	-31	1.3	1	-1	0	-2
Cc1ccc(C2CC(=O)c3cnc(NC(=O)c4ccco4)nc3C2)cc1 (stereo unspecified)	22	0.8	0.8	-7	20	3
Cc1ccc(NC2=CC(=O)CC(C)(C)C2)c(N)c1	-3	1	0.8	-3	19	38*
O=C(NCC(F)(F)F)Nc1cccnc1	·	·	·	-5	·	-3
Cc1ccc(S(=O)(=O)N(CC(=O)NCc2ccco2)Cc2ccccc2F)cc1	62*	0.4	0.6	3	37	23
SMILES	CYP2C9 inh	CYP2C9 activ	CYP2C19 activ	PostGolgi yeast	CYP2C19 inhib	PostGolgi ctrl
COc1cc(C(=O)N(C)c2nnc(-c3cccnc3)s2)cc(OC)c1OC	-7	1.1	1	0	1	6
CC(=O)c1cccc(NC(=O)Cc2ccc3c(c2)CCCC3)c1	-164	2.6*	0.8	-11	17	6
CCOC(=O)C(C(=O)NCc1ccc(C)cc1)c1ncc(C(F)(F)F)cc1Cl (stereo unspecified)	6	0.9	0.6	-1	37	2
CCCn1c(SCC(=O)Nc2ccccc2N2CCCCC2)nc2c1c(=O)n(C)c(=O)n2C	98*	0	0.2	12	79*	22
Cc1sc2ncnc(Nc3ccccc3)c2c1C	-1	1	0.5	3	50*	33*
Cc1nc2ccccc2c(=O)n1C1CCCCCC1	13	0.9	0.4	-2	58*	5
COc1cccc(CN(C(=O)c2ccco2)C(C(=O)NC2CCCC2)c2cccnc2)c1 (stereo unspecified)	12	0.9	0.8	2	23	8
Cc1ccc(CN2C(=O)C(C)(C)Oc3ccc(C(=O)N4CCCCC4)cc32)cc1	57*	0.4	0.7	-16	30	26
COc1cc(/C=N/NC(=O)C2c3ccccc3Oc3ccccc32)ccc1O	53*	0.5	0.9	-12	8	6
CC(=O)c1c(C)[nH]c(C(=O)CSc2nnc(-c3ccc(Cl)cc3)n2CC2CCCO2)c1C (stereo unspecified)	11	0.9	0.9	-7	9	5
CC(C)OC(=O)c1ccc(NC(=O)c2ccco2)cc1	45	0.5	0.4	1	57*	7
CCOC(=O)/C(=N/Nc1ccccc1)c1csc(Nc2ccccc2)n1	44	0.6	0.9	-2	7	14
Cc1nn(-c2ccccc2)c2[nH]c(=O)c(CNc3ccc(N4CCOCC4)cc3)cc12	57*	0.4	0.7	-4	34	3
Cc1ccc(-c2nnn(CCC(=O)NC3CCCC3)n2)cc1	76*	0.2	0.5	2	45	6
COC(=O)C1CCCN1C(=O)C1CCCN1C(=O)CNC(=O)OCc1ccccc1 (stereo unspecified)	3	1	1.1	3	-6	-1
Brc1ccc(-c2nc(-c3ccccn3)no2)o1	27	0.7	0.4	5	62*	8
COc1ccccc1NC(=O)CN1C(=O)C(C)Oc2ccccc21 (stereo unspecified)	61*	0.4	0.2	-4	85*	-3
CCCCCOCC1CC(C/C(C)=N/Nc2nc(-c3ccccc3)cs2)C(=O)O1 (stereo unspecified)	37	0.6	0.7	-1	28	13
Cc1ccc2c(c1)NC(=O)C(CC(=O)NCc1cccnc1)O2 (stereo unspecified)	7	0.9	0.9	-7	6	12
O=C(CCCn1c(=S)[nH]c2ccsc2c1=O)NCc1ccco1	16	0.8	0.9	-2	8	21
Cc1noc(C)c1CS(=O)(=O)c1ccc(Br)cc1	6	0.9	0	-7	98*	-11
Cc1ccc(N(Cc2ccco2)C(=O)c2cccc(S(=O)(=O)N(C)C)c2)cc1	28	0.7	0.6	11	40	13
CCCNC(=O)c1ccccc1NS(=O)(=O)c1ccc2c(c1)OCCO2	-104	2*	0.6	-9	44	-1
